# High-throughput results as filed in PubChem BioAssay.
# Hits are enriched below; roughly 6.5% of the tested compounds scored in any of these assays.
# Vaccinia mCherry = qHTS for Stage-Specific Inhibitors of Vaccinia Orthopoxvirus: mCherry Reporter Primary qHTS; 310,000 compounds, 0.63% hits; AID 720579, 2013; Potency, µM (doses to about 36.5 µM), for inactives: top-dose activity change, negative = inhibition, usual class: inhibitors; Vaccinia virus mCherry reporter infection, fluorescence; calls by dose curve; tested in A549 cells; also: potency is read from the fitted curve at half-maximal effect; nearly all actives have a fitted effect of over 35% in size
# FMDV antiviral = High Throughput Screening for Foot and Mouth Disease Virus Antivirals | FMDV antiviral cell-based qHTS | Potency, µM (titrated, usually from 57.9 µM), without a hit: top-dose activity change, negative = inhibition, most hits filed as inhibitors | 410,000 compounds, 1.2% hits; calls by dose curve; tested in HEK293T cells; also: read-out not given here; potency is read from the fitted curve at half-maximal effect; nearly all actives have a fitted effect of over 45% in size
# Marburg entry inh = qHTS for inhibitors of binding or entry into cells for Marburg Virus | AID 540276, 2011 | Marburg virus pseudotyped entry inhibition, cell reporter | 300,000 compounds, 1.8% hits | Potency, µM (top dose mostly 37.8 µM), without a hit: at the highest dose activity change, negative = inhibition, hits mostly inhibitors; calls by dose curve; tested in HEK293 cells; also: potency is read from the fitted curve at half-maximal effect
# HCMV inh = qHTS Assay for inhibitors of the human cytomegalovirus (HCMV); HFF cells, HCMV-luciferase reporter, 72 h; stronger effect = lower value; activity change, negative = inhibition, % at 57.5 µM; 410,000 compounds, 4.5% hits; in the data active = activity change below about -60%; inconclusive = no clear call, values can overlap the other calls; inactive = above about -39%
#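 Screen run at 2 compound doses on HFFs infected with reporter HCMV, MOI 1 PFU/cell. Luciferase activity from cell lysates at 72 h post infection gave inhibition relative to buffer-only and Salinomycin wells.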
# Vaccinia Venus = qHTS for Stage-Specific Inhibitors of Vaccinia Orthopoxvirus: Venus Reporter Primary qHTS | Vaccinia virus Venus reporter expression, fluorescence | Potency, µM (doses to about 36.5 µM), for inactives: top-dose activity change, negative = inhibition, most hits filed as inhibitors | 330,000 compounds, 0.46% hits | AID 720580, 2013; calls by dose curve; tested in A549 cells; also: potency is read from the fitted curve at half-maximal effect; nearly all actives have a fitted effect of over 30% in size
# Lassa entry inh = qHTS for Inhibitors of binding or entry into cells for Lassa Virus | AID 540256, 2011 | 300,000 compounds, 1.2% hits | Potency, µM (titrated, usually from 37.9 µM), for inactives: at the highest dose activity change, negative = inhibition, actives largely listed as inhibitors | Lassa virus pseudotype entry inhibition, cell reporter; calls by dose curve; tested in HEK293 cells; also: potency is read from the fitted curve at half-maximal effect; nearly all actives have a fitted effect of over 50% in size
# The depositor's hits bear a star; i = inactive; ? = inconclusive; · = no result shown; [ ] = another dose, or the depositor's remark. % is scaled to controls: 0 for no effect and ±100 for the full control effect.
SMILES,Vaccinia mCherry,FMDV antiviral,Marburg entry inh,HCMV inh,Vaccinia Venus,Lassa entry inh
OC(c1ccccc1)(C1CCCCC1)C(CN1CCOCC1)c1ccccc1 (stereo not given),i,?,?,-38.9,-19.0%,-8.2%[46.1 µM]
COc1ccc(Oc2c(Cl)cnn(-c3ccc(C)cc3)c2=O)cc1,·,0.0%,10µM*,12.5,-3.2%,?
COc1ccccc1N1CCN(C(=O)c2oc3ccccc3c2C)CC1,-6.1%,5.5%,?,26.1,5.6%,?
COCCN1C(=O)C2=C(C1=O)C1N(C)c3ccccc3[C@@]13C[C@@H](CO)N(C(=O)CCC(=O)OC)C3=N2 (stereo not given in full),·,·,5.1%[14.2 µM],·,·,·
COc1ccc(NC(=O)N(Cc2ccco2)C2CCN(C(C)=O)CC2)c(OC)c1,-13.5%,-2.5%,·,-4.6,-16.3%,10.9%[46.1 µM]
Cc1cnc(-n2ncc(C(=O)NC(C)(C)CO)c2-c2cccs2)nc1-c1ccc(F)cc1,-6.3%,21.4%,·,·,-0.1%,·
CC(=O)N1CCC(N(Cc2ccco2)C(=O)Nc2ccc(Br)cc2F)CC1,-10.8%,-20.3%,·,-13.2,0.7%,-9.6%[46.1 µM]
COc1cc(C2c3cc4c(cc3C(O)[C@H]3COC(=O)C23)OCO4)cc(OC)c1OC (stereo not given in full),-18.1%,0.0%,·,·,-20.2%,·
COc1cccc(C(=O)OCC(=O)N2CCC(Cc3ccccc3)CC2)c1OC,·,?,·,28.0,·,·
CCCCCc1c(-c2ccc(F)cc2)ncn1CCc1ccccc1OC,?,?,·,-28.3,-27.3%,·
CCCCC(=O)Nc1nc(C)c(-c2csc(Nc3cc(OC)ccc3OC)n2)s1,1.12µM*,-2.6%,·,-32.9,?,·
COc1ccc2[nH]c3nc(SC(C)C)nnc3c2c1,-14.2%,12.6µM*,?,-20.7,-8.9%,2.24µM*
Cc1ccc(N2CC(C(=O)N3CCCCC3)CC2=O)cc1C (stereo not given),·,5.4%,·,-61.5*,·,·
CC1(C)CC(=O)C(=Cc2cn(-c3ccccc3)nc2-c2ccc(Cl)cc2)C(=O)C1,·,?,0.2%,-4.9,-4.7%,27.6%
O=C1CC2(CCCC2)CC(=O)N1CCNC[C@H]1COc2ccccc2O1,·,10.6%,·,·,·,·
Cc1ccc(-c2cc(C(=O)N/N=C\c3cnn(C)c3C)c3ccccc3n2)cc1C,i,18.2%,-24.0%,-30.9,-17.8%,11.2µM*
CCC(=O)N[C@@H]1Cc2ccccc2[C@@H](c2ccccc2)C1,·,-16.9%,·,·,·,·
COc1ccc2c3c(n(C)c2c1)[C@H](CO)N(C(C)=O)CC31CCN(C(=O)C2CCOCC2)CC1,·,·,·,36.0,·,·
C[n+]1ccc(C(c2c[nH]c3ccccc23)c2cc[n+](C)c3ccccc23)c2ccccc21,231.4%,·,·,·,i,·
CCOC(=O)c1cnn(-c2sc(C(=O)OCC)c(C)c2C(=O)OCC)c1N,-2.0%,·,2.8%,-68.4*,-16.0%,3.3%
Cc1cc(Cl)ccc1OCC(=O)NCC(c1cccs1)N1CCOCC1 (stereo not given),-13.2%,31.6µM*,?,-72.2*,-25.1%,?
COc1ccc(N2CCN(C(=O)c3cc(-c4cccs4)nc4ccccc34)CC2)cc1,-21.4%,16.3%,11.2µM*,-6.4,-15.3%,·
CCCc1nnc(NC(=O)CCC(=O)N2CCN(Cc3cc(Cl)ccc3OC)CC2)s1,·,-24.0%,·,-17.7,·,·
CCN(CC)CCCNc1nc(-c2ccccc2)nc2ccccc12,i,·,16.4µM*,?,?,?
CNc1ccc(Br)cc(C(=O)/C=C/c2ccc3c(c2)OCO3)c1=O,·,?,-31.9%,-2.7,-7.7%,?
SMILES,Vaccinia mCherry,FMDV antiviral,Marburg entry inh,HCMV inh,Vaccinia Venus,Lassa entry inh
CCCCOc1ccc(C(=O)NCCc2csc(-c3ccc(OC)cc3)n2)cc1,?,?,·,-60.8*,?,?
O=C1CC(Sc2nnnn2C2CCCCC2)C(=O)N1c1ccccc1 (stereo not given),-13.6%,·,-7.0%,-69.2*,-16.2%,-17.4%
CCOC(=O)c1c(C2CC2)csc1NC(=O)COC(=O)c1ccc[n+]([O-])c1,-9.0%,0.0%,17.4%,-17.8,-7.3%,5.5%
COc1ccc(CCNc2ncnc3sccc23)cc1OC,-13.1%,28.2µM*,?,-89.2*,-18.2%,?
CC(=O)N/C(N)=N/c1nc2cc([N+](=O)[O-])ccc2o1,-0.6%,51.4%,?,-65.7*,-22.4%,?
Cc1ccsc1/C=N/Nc1ccc(C(=O)O)cc1,·,8.91µM*,·,-28.3,·,·
O=C(CCCN1C(=O)/C(=C/c2cccs2)SC1=S)Nc1ccccn1,-22.0%,0.0%,-15.0%[46.1 µM],-97.6*,1.6%,1.5%
COCOc1ccc(Br)cc1C(=O)[C@@H]1O[C@@H]1c1cccc(OC)c1,·,·,-17.3%[14.2 µM],·,·,·
COc1ccccc1N1CCN(C(=O)c2cccc3c(=O)c(C)c(-c4ccccc4)oc23)CC1,0.7%,-2.0%,-4.7%,-66.4*,-17.9%,·
COc1ccc(C2C=C(c3ccc(Cl)cc3)Nc3nc(-c4ccc(Cl)cc4)nn32)cc1 (stereo not given),?,?,?,-100.8*,?,?
COc1ccc(N2CCN(S(=O)(=O)c3ccc4c(c3)CCCC4)CC2)c([N+](=O)[O-])c1,-13.2%,·,?,-86.0*,?,?
COc1cc(C)cc2oc(=O)c(CC(=O)NCCc3ccc(Cl)cc3)c(C)c12,-21.0%,-10.2%,3.6%[46.1 µM],7.6,-13.0%,6.6%[46.1 µM]
CCCc1c(C(=O)N/N=C(\C)c2ccc(O)cc2)nnn1-c1nonc1N,·,-13.8%,·,?,·,·
Cc1ccccc1Cn1cc(S(=O)(=O)CC(=O)Nc2nccs2)c2ccccc21,-28.0%,·,?,-76.2*,-22.6%,-28.1%
CC(C)Cn1c(N)c(C(=O)COC(=O)c2ccccc2F)c(=O)n(C)c1=O,-13.8%,-5.4%,-0.9%[46.1 µM],-21.0,-2.9%,-25.0%[46.1 µM]
Cc1ccc(-c2nc(N)nc(N)n2)c(C)c1,?,-3.4%,·,-95.5*,-12.2%,·
CC(=NNC(=S)N1CCN(C2CCCCCC2)CC1)c1ccccn1,?,?,?,-96.5*,?,0.282µM*
CCOc1ccc(NC(=S)N2CCN(C/C=C/c3ccccc3)CC2)cc1,?,-4.7%,-21.0%[46.1 µM],-30.4,?,·
NC(=O)c1sc2nc3c(c(-c4ccco4)c2c1N)CCCC3,·,?,·,-64.3*,·,·
CCOC(=O)c1cc(CC)sc1/N=C/c1c(O)ccc2ccccc12,-19.7%,-14.7%,-9.8%,-70.3*,-11.2%,?
CN(Cc1cccnc1)C(=O)c1cc(COc2ccc3c(c2)CCCC3)on1,-17.4%,-14.9%,?,-65.1*,-28.7%,?
Nc1c(Br)cc(/C=C2\C=Cc3ccccc32)cc1Br,-18.0%,·,·,·,-14.1%,·
C=CCSc1nnc(NC(=O)c2nc(SCC)ncc2Cl)s1,·,8.5%,2.5%,-28.4,·,0.4%
